# Results: PMC7862700, “An all-to-all approach to the identification of sequence-specific readers for epigenetic DNA modifications on cytosine”
# Key:
# Test in all cases: DAPPL (digital affinity profiling via proximity ligation, sequencing); 10 mM Tris-HCl pH 7.5, 50 mM NaCl, 1 mM DTT, 4% glycerol, room temperature, 30 min; GST-TFs on glutathione beads, 16-mer random dsDNA library, 0.1% formaldehyde crosslink after washing; high values mean tight binding
# FEV = biological target: T1, FEV (Homo sapiens, UniProt Q99581 1-238); details: protein: recombinant; tags: N-terminal GST; dsDNA, one strand shown
# T1 sequence: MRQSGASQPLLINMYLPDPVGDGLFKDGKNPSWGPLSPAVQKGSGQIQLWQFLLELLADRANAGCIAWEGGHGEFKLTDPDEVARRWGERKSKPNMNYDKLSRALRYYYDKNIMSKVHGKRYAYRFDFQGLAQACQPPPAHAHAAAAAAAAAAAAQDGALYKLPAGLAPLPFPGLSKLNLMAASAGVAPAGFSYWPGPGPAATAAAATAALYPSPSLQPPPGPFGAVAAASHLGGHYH
# How it was run: (§1)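 Sequencing on an Illumina NextSeq500 followed washing, crosslinking with 0.1% formaldehyde, proximity ligation (BsaI/T4 ligase, 1 h, 37 °C) and PCR amplification of pools that had been incubated for 30 min at room temperature with 200 nmole of a random double-stranded 16-mer DNA library in Tris/NaCl/DTT/glycerol buffer. Each pool held DNA-barcoded human transcription factors, expressed in yeast as GST fusions and captured on glutathione beads, plus a tag-only sample. Binding signal is a hexamer's read frequency for a factor divided by its frequency in the tag-only sample.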
# ETV5 = ETV5 (Homo sapiens, UniProt P41161 1-510); details: protein: recombinant; tags: N-terminal GST; dsDNA, one strand shown
# Sequence of ETV5 (P41161 whole entry): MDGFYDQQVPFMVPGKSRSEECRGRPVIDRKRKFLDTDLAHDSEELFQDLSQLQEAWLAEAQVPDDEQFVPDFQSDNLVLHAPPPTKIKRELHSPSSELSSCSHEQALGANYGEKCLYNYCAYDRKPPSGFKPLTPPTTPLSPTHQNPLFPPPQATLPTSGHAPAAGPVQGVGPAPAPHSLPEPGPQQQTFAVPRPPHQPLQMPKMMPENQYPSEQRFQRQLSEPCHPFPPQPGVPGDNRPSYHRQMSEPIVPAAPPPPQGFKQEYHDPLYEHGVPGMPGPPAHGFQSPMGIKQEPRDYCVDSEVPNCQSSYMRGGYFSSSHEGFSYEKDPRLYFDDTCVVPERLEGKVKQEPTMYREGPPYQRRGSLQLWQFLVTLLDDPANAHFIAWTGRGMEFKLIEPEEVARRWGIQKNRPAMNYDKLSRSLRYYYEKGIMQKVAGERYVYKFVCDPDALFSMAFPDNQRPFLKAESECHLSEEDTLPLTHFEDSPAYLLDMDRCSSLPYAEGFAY
# How it was run: as §1
# HSF1 = HSF1 (Homo sapiens, UniProt Q00613 1-529); details: protein: recombinant; tags: N-terminal GST; chain copies: 3; dsDNA, one strand shown
# Sequence of HSF1 (Q00613 whole entry): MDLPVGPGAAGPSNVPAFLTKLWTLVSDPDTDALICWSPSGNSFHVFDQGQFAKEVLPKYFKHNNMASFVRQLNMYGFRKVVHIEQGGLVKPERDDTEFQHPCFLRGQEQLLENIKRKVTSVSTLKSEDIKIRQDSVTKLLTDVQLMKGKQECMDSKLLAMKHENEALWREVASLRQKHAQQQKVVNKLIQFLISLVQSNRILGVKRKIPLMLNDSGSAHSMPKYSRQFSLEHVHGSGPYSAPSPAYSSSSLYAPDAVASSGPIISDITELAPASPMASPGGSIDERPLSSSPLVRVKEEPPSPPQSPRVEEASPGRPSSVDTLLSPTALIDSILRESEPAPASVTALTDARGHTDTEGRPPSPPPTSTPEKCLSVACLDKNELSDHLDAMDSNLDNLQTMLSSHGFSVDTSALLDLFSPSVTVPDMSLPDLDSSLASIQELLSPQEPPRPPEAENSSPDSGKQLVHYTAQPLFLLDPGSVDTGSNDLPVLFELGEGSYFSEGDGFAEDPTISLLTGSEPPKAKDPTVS
# How it was run: as §1
# SPIC = biological target: T2, SPIC (Homo sapiens, UniProt Q8N5J4 1-248); details: protein: recombinant; tags: N-terminal GST; dsDNA, one strand shown
# T2 sequence: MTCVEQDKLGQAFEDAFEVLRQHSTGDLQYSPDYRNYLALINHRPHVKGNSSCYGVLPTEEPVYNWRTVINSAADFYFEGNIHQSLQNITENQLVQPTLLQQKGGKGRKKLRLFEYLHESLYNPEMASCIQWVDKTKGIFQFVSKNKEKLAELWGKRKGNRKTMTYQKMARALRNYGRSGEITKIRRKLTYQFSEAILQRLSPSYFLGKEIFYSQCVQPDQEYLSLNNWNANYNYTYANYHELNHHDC
# How it was run: as §1
# ELF4 = ELF4 (Homo sapiens, UniProt Q99607 1-663); details: protein: recombinant; tags: N-terminal GST; dsDNA, one strand shown
# Sequence of ELF4 (Q99607 whole entry): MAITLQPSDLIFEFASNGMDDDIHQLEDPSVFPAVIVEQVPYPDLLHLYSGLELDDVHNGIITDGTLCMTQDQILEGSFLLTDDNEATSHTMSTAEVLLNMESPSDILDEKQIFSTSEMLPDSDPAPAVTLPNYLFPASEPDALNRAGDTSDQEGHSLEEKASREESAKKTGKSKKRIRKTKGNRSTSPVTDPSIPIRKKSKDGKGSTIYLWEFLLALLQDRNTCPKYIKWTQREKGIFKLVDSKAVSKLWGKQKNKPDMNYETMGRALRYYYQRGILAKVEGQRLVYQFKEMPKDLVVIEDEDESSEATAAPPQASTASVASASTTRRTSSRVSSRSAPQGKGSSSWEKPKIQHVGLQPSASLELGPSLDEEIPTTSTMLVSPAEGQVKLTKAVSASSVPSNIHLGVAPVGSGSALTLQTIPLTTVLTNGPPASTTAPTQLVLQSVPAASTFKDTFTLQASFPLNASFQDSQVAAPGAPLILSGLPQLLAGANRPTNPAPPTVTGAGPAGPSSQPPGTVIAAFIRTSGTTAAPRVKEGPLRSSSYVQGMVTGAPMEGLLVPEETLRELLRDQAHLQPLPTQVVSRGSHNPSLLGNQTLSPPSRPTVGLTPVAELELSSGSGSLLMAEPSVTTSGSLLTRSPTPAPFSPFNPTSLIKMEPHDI
# How it was run: as §1
# ELK4 = biological target: T3, ELK4 (Homo sapiens, UniProt P28324-2 1-405); details: protein: recombinant; tags: N-terminal GST; dsDNA, one strand shown
# T3 sequence: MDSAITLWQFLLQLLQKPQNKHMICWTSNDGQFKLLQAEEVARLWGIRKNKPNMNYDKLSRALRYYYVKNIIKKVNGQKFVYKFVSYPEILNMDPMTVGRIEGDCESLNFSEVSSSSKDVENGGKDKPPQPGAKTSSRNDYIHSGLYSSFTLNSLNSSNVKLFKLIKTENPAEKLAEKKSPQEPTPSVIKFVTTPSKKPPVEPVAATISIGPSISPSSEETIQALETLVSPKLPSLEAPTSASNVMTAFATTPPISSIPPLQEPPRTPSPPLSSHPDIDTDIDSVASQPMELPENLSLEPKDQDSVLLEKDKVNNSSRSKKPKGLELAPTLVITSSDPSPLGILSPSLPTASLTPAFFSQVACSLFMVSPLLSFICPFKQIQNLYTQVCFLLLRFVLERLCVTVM
# How it was run: as §1
# ETV2 = biological target: T4, ETV2 (Homo sapiens, UniProt O00321 1-342); details: protein: recombinant; tags: N-terminal GST; dsDNA, one strand shown
# T4 sequence: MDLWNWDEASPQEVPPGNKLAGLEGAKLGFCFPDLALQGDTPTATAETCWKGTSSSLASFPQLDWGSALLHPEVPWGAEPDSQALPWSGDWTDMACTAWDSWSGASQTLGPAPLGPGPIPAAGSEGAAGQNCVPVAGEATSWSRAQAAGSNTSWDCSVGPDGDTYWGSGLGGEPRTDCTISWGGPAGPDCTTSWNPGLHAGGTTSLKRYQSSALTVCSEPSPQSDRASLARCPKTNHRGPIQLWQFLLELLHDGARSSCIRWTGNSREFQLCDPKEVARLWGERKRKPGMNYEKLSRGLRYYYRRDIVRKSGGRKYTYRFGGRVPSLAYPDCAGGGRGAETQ
# How it was run: as §1
# ELF3 = biological target: T5, ELF3 (Homo sapiens, UniProt P78545 1-371); details: protein: recombinant; tags: N-terminal GST; dsDNA, one strand shown
# T5 sequence: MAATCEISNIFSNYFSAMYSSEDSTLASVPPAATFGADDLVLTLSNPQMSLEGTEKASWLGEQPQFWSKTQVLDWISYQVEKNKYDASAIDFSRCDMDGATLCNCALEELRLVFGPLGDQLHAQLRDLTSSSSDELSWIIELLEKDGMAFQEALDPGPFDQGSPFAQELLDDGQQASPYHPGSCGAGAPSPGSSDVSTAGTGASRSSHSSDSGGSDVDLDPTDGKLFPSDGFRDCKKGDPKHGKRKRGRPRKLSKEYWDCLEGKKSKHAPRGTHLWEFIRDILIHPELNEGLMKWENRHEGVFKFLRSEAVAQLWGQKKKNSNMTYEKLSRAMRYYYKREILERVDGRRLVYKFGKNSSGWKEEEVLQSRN
# How it was run: as §1
# CRX = CRX (Homo sapiens, UniProt O43186 1-299); details: protein: recombinant; tags: N-terminal GST; dsDNA, one strand shown
# Sequence of CRX (O43186 whole entry): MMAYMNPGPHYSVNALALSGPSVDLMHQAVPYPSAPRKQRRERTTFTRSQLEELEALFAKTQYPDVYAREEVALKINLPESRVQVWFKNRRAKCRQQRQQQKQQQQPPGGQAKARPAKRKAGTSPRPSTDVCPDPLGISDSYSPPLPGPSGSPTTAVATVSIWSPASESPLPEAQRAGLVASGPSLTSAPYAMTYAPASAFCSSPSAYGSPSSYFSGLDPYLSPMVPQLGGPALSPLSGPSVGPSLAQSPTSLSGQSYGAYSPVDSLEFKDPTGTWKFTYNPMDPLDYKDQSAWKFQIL
# How it was run: as §1
# ETV1 = ETV1 (Homo sapiens, UniProt P50549 1-477); details: protein: recombinant; tags: N-terminal GST; dsDNA, one strand shown
# Sequence of ETV1 (P50549 whole entry): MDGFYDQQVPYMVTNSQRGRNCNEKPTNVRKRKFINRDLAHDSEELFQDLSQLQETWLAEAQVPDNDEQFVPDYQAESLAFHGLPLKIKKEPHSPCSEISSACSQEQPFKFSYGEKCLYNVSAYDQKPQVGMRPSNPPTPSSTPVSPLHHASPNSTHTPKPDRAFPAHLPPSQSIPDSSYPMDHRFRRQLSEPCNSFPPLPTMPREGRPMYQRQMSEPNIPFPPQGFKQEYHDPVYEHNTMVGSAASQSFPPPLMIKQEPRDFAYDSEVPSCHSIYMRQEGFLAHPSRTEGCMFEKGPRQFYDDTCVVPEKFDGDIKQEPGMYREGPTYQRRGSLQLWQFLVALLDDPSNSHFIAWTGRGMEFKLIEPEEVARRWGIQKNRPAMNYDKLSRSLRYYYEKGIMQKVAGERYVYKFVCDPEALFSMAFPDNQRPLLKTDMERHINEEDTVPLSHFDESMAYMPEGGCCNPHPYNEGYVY
# How it was run: as §1
# ERF = biological target: T6, ERF (Homo sapiens, UniProt P50548 1-548); details: protein: recombinant; tags: N-terminal GST; dsDNA, one strand shown
# T6 sequence: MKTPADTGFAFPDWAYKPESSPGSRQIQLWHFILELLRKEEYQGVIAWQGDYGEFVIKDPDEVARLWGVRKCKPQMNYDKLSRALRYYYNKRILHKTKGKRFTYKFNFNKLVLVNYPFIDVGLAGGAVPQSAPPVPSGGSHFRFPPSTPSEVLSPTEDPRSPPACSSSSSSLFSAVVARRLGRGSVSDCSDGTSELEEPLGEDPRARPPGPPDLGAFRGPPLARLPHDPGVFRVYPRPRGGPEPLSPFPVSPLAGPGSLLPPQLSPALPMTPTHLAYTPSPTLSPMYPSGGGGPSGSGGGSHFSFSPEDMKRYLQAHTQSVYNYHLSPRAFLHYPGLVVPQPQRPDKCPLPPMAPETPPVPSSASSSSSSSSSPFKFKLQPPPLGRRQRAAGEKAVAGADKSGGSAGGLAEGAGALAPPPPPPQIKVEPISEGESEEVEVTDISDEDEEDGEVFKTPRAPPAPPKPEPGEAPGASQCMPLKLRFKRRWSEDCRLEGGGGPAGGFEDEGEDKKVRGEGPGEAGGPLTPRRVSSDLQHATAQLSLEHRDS
# How it was run: as §1
# ETV3L = biological target: T7, ETV3L (Homo sapiens, UniProt Q6ZN32 1-361); details: protein: recombinant; tags: N-terminal GST; dsDNA, one strand shown
# T7 sequence: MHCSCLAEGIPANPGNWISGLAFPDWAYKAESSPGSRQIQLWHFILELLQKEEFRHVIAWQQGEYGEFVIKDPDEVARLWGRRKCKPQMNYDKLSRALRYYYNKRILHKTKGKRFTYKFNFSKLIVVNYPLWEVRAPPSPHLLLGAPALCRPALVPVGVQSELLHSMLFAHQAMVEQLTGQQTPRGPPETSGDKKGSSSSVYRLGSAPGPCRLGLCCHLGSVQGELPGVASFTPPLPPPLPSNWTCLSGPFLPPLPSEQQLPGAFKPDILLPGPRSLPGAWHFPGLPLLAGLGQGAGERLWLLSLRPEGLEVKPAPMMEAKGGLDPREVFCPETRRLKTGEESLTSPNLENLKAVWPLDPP
# How it was run: as §1
# ETS2 = biological target: T8, ETS2 (Homo sapiens, UniProt P15036 1-469); details: protein: recombinant; tags: N-terminal GST; dsDNA, one strand shown
# T8 sequence: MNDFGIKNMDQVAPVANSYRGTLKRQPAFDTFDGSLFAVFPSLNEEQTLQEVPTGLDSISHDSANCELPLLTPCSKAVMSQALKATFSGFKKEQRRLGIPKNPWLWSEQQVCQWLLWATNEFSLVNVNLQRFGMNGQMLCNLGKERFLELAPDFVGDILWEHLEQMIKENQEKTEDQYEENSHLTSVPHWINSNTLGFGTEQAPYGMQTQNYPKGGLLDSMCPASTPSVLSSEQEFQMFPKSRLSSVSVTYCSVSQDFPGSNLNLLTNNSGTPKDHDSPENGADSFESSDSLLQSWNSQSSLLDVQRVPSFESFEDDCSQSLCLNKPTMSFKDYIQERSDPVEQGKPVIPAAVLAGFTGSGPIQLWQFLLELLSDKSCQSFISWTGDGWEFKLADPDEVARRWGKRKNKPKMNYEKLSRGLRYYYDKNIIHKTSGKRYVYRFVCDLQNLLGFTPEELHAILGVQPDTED
# How it was run: as §1
# SPDEF = biological target: T9, SPDEF (Homo sapiens, UniProt O95238 1-335); details: protein: recombinant; tags: N-terminal GST; dsDNA, one strand shown
# T9 sequence: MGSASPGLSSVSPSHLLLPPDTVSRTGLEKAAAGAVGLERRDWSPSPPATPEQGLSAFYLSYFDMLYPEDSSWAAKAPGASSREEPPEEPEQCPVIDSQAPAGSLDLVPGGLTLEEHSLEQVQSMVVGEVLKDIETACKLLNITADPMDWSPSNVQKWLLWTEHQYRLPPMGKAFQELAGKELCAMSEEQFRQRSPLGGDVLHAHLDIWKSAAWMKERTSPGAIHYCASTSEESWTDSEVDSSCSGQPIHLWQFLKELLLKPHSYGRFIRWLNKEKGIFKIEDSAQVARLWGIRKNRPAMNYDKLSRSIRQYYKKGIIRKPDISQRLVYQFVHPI
# How it was run: as §1
# ETV7 = biological target: T10, ETV7 (Homo sapiens, UniProt Q9Y603 1-341); details: protein: recombinant; tags: N-terminal GST; dsDNA, one strand shown
# T10 sequence: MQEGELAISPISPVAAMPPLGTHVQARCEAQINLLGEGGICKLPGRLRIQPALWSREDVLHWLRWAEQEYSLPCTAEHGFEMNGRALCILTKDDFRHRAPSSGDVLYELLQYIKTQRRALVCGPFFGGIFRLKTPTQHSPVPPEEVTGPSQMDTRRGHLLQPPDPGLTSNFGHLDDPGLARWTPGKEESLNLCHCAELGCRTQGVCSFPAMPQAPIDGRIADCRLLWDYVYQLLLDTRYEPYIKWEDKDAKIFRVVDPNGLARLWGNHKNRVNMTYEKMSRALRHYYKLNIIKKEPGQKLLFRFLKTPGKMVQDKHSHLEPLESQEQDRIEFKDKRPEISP
# How it was run: as §1
# ELF5 = biological target: T11, ELF5 (Homo sapiens, UniProt Q9UKW6-2 1-255); details: protein: recombinant; tags: N-terminal GST; dsDNA, one strand shown
# T11 sequence: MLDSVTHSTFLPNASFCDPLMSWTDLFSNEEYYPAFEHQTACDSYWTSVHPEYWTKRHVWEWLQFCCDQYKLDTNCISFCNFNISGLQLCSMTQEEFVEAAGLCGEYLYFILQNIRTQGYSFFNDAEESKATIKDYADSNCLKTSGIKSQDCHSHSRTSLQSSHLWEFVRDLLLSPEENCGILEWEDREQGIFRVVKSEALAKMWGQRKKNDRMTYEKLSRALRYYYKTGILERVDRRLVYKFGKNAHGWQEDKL
# How it was run: as §1
# ETV3 = biological target: T12, ETV3 (Homo sapiens, UniProt P41162-2 1-143); details: protein: recombinant; tags: N-terminal GST; dsDNA, one strand shown
# T12 sequence: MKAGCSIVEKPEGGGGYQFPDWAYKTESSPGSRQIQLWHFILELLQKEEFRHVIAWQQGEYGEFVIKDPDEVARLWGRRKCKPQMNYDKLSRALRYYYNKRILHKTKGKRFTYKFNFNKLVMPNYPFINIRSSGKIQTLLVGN
# How it was run: as §1
# ETV6 = ETV6 (Homo sapiens, UniProt P41212 1-452); details: protein: recombinant; tags: N-terminal GST; dsDNA, one strand shown
# Sequence of ETV6 (P41212 whole entry): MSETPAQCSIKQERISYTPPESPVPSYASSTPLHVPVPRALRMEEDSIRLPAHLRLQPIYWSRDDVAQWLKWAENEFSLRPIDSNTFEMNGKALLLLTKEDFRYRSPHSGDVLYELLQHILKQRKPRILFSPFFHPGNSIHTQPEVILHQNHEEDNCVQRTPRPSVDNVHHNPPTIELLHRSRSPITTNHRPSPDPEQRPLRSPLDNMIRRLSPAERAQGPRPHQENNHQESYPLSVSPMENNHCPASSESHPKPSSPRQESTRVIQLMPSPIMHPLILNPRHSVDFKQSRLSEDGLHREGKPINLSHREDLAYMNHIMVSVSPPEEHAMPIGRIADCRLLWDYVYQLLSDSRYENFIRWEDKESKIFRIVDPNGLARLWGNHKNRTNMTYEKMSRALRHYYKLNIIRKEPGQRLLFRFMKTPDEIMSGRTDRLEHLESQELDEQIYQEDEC
# How it was run: as §1
sequence,measurement,setting,value
CTCACT,binding signal,FEV,"1.63 fold enrichment (6-mer frequency, TF over GST control)"
same,binding signal,ETV5,"1.4 fold enrichment (6-mer frequency, TF over GST control)"
same,binding signal,HSF1,"1.36 fold enrichment (6-mer frequency, TF over GST control)"
same,binding signal,SPIC,"1.57 fold enrichment (6-mer frequency, TF over GST control)"
same,binding signal,ELF4,"1.53 fold enrichment (6-mer frequency, TF over GST control)"
same,binding signal,ELK4,"1.38 fold enrichment (6-mer frequency, TF over GST control)"
same,binding signal,ETV2,"1.51 fold enrichment (6-mer frequency, TF over GST control)"
same,binding signal,ELF3,"1.63 fold enrichment (6-mer frequency, TF over GST control)"
same,binding signal,CRX,"1.27 fold enrichment (6-mer frequency, TF over GST control)"
same,binding signal,ETV1,"1.49 fold enrichment (6-mer frequency, TF over GST control)"
same,binding signal,ERF,"1.45 fold enrichment (6-mer frequency, TF over GST control)"
same,binding signal,ETV3L,"1.52 fold enrichment (6-mer frequency, TF over GST control)"
same,binding signal,ETS2,"1.6 fold enrichment (6-mer frequency, TF over GST control)"
same,binding signal,SPDEF,"1.44 fold enrichment (6-mer frequency, TF over GST control)"
same,binding signal,ETV7,"1.56 fold enrichment (6-mer frequency, TF over GST control)"
same,binding signal,ELF5,"1.54 fold enrichment (6-mer frequency, TF over GST control)"
same,binding signal,ETV3,"1.5 fold enrichment (6-mer frequency, TF over GST control)"
same,binding signal,ETV6,"1.6 fold enrichment (6-mer frequency, TF over GST control)"
